Casp6 inh – human caspase-6 inhibitors, primary screen, biochemical, VEID-R110 fluorescence, single point, set 2. P55212. inhibition, % at 12.5 µM. purified caspase-6, Z-VEID-R110 cleavage fluorescence. AID 686996, 2013. 350,000 tested, 0.53% active;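 active means mean inhibition across replicates at least about 35%, with every replicate also reaching that limit, limit read from the data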;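 further: 0% = median of neutral control wells and 100% = no fluorescence left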
UHRF1 MBD2 ctr – UHRF1 methylated DNA binding inhibitors, primary screen, counter-screen for MBD2 inhibitor project, biochemical, TR-FRET, human UHRF1, single concentration; E3 ubiquitin-protein ligase UHRF1 (Homo sapiens), Q96T88; UHRF1 binding to methylated oligo; inhibition, % at 4.4 µM; 370,000 tested, 0.75% active; AID 687016, 2013; in the data active means inhibition above about 21%;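 further: UHRF1 SRA domain binding a hemimethylated CpG hairpin DNA probe; 0% = median of test compound wells and 100% = reference inhibitor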
Target sequence (Q96T88 whole entry, looked up, the tested form may be a part): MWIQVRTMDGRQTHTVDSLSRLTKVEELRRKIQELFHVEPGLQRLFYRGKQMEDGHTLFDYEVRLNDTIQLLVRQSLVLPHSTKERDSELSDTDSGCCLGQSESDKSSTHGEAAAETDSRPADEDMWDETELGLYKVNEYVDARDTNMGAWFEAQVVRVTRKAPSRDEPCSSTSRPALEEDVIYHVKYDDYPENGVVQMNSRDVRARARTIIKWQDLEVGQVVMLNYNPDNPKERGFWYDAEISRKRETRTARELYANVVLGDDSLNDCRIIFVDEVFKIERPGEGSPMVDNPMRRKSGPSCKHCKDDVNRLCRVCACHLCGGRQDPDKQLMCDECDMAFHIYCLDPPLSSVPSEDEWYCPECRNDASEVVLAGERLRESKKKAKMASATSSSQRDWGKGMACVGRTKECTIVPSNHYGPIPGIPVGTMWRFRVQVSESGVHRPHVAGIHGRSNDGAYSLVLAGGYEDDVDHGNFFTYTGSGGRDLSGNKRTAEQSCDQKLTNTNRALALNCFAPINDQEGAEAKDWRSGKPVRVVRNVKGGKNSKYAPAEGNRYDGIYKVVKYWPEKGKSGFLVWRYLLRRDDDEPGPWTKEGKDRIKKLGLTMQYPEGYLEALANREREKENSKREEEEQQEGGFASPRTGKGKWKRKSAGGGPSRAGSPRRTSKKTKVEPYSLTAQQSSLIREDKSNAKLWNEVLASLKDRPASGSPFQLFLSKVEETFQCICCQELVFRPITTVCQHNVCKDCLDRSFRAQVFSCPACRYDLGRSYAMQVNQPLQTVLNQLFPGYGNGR
MBD2 inh – inhibitors of MBD2 binding to methylated DNA, primary screen, biochemical, TR-FRET, DNA-binding domain, human. AID 686964, 2013. 370,000 tested, 0.31% active. MBD2 binding to methylated oligonucleotide. inhibition, % at 4.4 µM; in the data active means inhibition above about 13%
LEDGF integ inh – blockers of LEDGF/p75-dependent integrase strand transfer – biochemical, TR-FRET, high throughput, primary screen. inhibition, % at 3.7 µM. TR-FRET IN-LEDGF/p75 DNA integration, Eu/Cy5. HIV-1 integrase (with human LEDGF/p75). AID 743269, 2014. 370,000 tested, 0.64% active;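 active means inhibition above the screen-wide mean plus 3 SD, cut at about 13% in these data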;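 further: signal is the Cy5 over europium emission ratio at 671 and 618 nm; 0% = plate median of compound wells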
Starred values were filed as active, the others as inactive; x = not tested or not shown. A selection: hits, their analogues and other compounds. The true share with any hit is near 1.4%.

SMILES | Casp6 inh | UHRF1 MBD2 ctr | MBD2 inh | LEDGF integ inh
C[C@@H]1CCCCO[C@@H](CN(C)C(=O)NC2CCCCC2)[C@H](C)CN([C@@H](C)CO)C(=O)c2cc(NC(=O)CCC(F)(F)F)ccc2O1 | 0 | x | x | x
COc1ccc(S(=O)(=O)Nc2ccc3c(c2)C(=O)N([C@H](C)CO)C[C@H](C)[C@H](CN(C)C(=O)Nc2ccccc2)OCCCC[C@H](C)O3)cc1 | 1 | x | x | x
O=C(N[C@@H]1CC[C@H](CCNC(=O)C2CCCC2)O[C@@H]1CO)c1ccccn1 | 1 | x | x | x
C[C@@H]1CN([C@H](C)CO)C(=O)Cc2cc(NC(=O)CCC(F)(F)F)ccc2O[C@@H]1CN(C)C(=O)Nc1ccc2c(c1)OCO2 | 1 | x | x | x
CC=Cc1ccc2n(c1=O)C[C@@H]1[C@@H](CO)[C@H](C(=O)N3CCOCC3)[C@H]2N1CC1CC1 (mixture of isomers) | 6 | x | x | x
O=C(c1cccc(S(=O)(=O)Nc2ccccc2Cl)c1)N1CCCCCC1 | -204 | 1 | 2 | -2
CCC(=O)N(C)C[C@@H]1Oc2cc(-c3cccc(F)c3)ccc2S(=O)(=O)N([C@H](C)CO)C[C@@H]1C | 0 | x | x | x
O=C(Cc1cccnc1)N[C@@H]1CC[C@H](CCNS(=O)(=O)c2ccccc2Cl)O[C@H]1CO | -3 | x | x | x
O=C(Cn1cc(COc2cc(F)cc(F)c2)nn1)c1ccc(O)cc1 | 5 | 8 | -3 | 2
Cc1noc(C)c1COc1ccccc1C(=O)NC(C)CCc1ccccc1 (configuration not stated) | 25 | 5 | 1 | 0
O=C(O)CN1C(=O)/C(=C\c2cc(Br)ccc2OCc2ccccc2F)SC1=S | 38* | 2 | 1 | -3
O=C(c1cccc(NS(=O)(=O)c2cccc(F)c2)c1)N1CCCC1 | 0 | 21* | 4 | -4
CO[C@H]1CN(C)C(=O)c2cc(NC(C)=O)ccc2OC[C@@H](C)N(C(=O)CN2CCOCC2)C[C@H]1C | 1 | x | x | x
CSCC[C@H](NC(=O)C1CCC(CNC(=O)[C@@H]2CCCN2C(=O)OC(C)(C)C)CC1)C(=O)O (some centres not stated) | 3 | 40* | 3 | -5
O=C(/C(=N/N=C/c1ccc(O)c(O)c1)c1ccccc1)c1ccccc1 | 44* | 0 | 1 | -5
CCCCCn1nnnc1-c1nc2cc(C)c(C)cc2[nH]c1=O | 42* | -6 | -3 | 11
CCc1ccc(NC(=O)C(C)Sc2nc(-c3ccco3)c(C#N)c(=O)[nH]2)cc1 (configuration not stated) | 46* | 1 | 2 | 8
Cc1cc(C(=O)COC(=O)c2cccnc2Cl)c(C)n1C | 1 | 0 | -5 | 35*
CCOC(=O)c1c(NC(=O)/C=C/C(=O)O)sc(C)c1-c1ccc(C(C)(C)C)cc1 | 42* | 3 | 0 | 2
O=C(CCC(=O)Nc1ccc(F)cc1)N/N=C/c1ccc(O)cc1O | -11 | 24* | 6 | -8
Cc1ccc(S(=O)(=O)N2CCC(C(=O)N[C@H](C(=O)N3CCN(C)CC3)C(C)C)CC2)cc1 | x | 22* | 1 | -2
O=C(NCCc1ccccc1)c1cc(-c2ccco2)on1 | 3 | 2 | -4 | 6
COc1ccc(CCC(=O)Nc2ccc(C)c(S(=O)(=O)N(C)C)c2)cc1OC | x | 1 | -3 | 1
C[C@@H]1CN([C@@H](C)CO)C(=O)Cc2cc(NC(=O)c3ccncc3)ccc2O[C@H]1CN(C)Cc1ccc(Oc2ccccc2)cc1 | 3 | x | x | x
O=C(CC1C(=O)NCCN1C/C=C/c1ccccc1)NCCc1ccncc1 (configuration not stated) | -1 | 23* | 10 | 0
SMILES | Casp6 inh | UHRF1 MBD2 ctr | MBD2 inh | LEDGF integ inh
Cc1cc(C)n(-c2ccc(F)cc2)c(=O)c1C(=O)O | x | 23* | 11 | 5
CN1CC(=O)N2Cc3[nH]c4ccccc4c3C[C@H]2C1=O | 45* | 2 | 0 | -4
CCN(CC)C(=O)C1=C(C)N(Cc2ccc(OC)cc2)C(=O)C(CC(=O)NCCN2CCOCC2)C1 (configuration not stated) | 4 | 22* | 9 | 4
COc1cc(NC(=O)CCc2nnc3ccc(N4CCCCC4)nn23)cc(OC)c1OC | -1 | -2 | 0 | 1
COc1cc(C)ccc1OCC(=O)OCC(=O)c1cc(C)n(CC2CCCO2)c1C (configuration not stated) | 5 | -2 | -3 | -2
CCCOC(=O)CCCCCCCCC(O)CN1CCCCC1 (configuration not stated) | -2 | 23* | 11 | 1
COc1ccc(NC(C)=O)cc1NC(=O)CSc1nnc(-c2ccccc2)n1N | 0 | 26* | 13 | 0
CCOC(=O)[C@H]1[C@H]2COc3ccc(Cl)cc3[C@@H]2N2C(=O)CN(Cc3ccc(C)cc3)C(=O)[C@@]12C | 40* | 3 | 1 | 0
C[C@@H]1CN([C@H](C)CO)C(=O)c2ccccc2-c2ccccc2CO[C@@H]1CN(C)Cc1cccc(C(=O)O)c1 | 2 | x | x | x
Cc1ccc(S(=O)(=O)N2CCN(CC(=O)Nc3ccnn3C3CCCC3)CC2)cc1 | 39* | -1 | 1 | 2
COc1ccc(Cc2nnc(NC(C)=O)s2)cc1 | x | -1 | -1 | -2
CC(C)c1ccc(/C=C2\C(=O)N(CCN3CCOCC3)C(=S)N2C)cc1 | x | 22* | -3 | -1
O=C(C[C@H]1CC[C@@H]2[C@H](COC[C@@H](O)CN2Cc2cccc(-c3ccncc3)c2)O1)N1CCN(c2ccccc2)CC1 | -2 | x | x | x
CCOc1ccccc1C1C(C(=O)Nc2ccccc2OC)=C(C)Nc2nc(CCCO)nn21 (configuration not stated) | 1 | 22* | 2 | -4
Cc1cnc(C(=O)Nc2c(-c3ccccc3)[nH][nH]c2=O)cn1 | 2 | -4 | -1 | -1
Cc1ccc(S(=O)(=O)Nc2ccc3c(c2)CC(=O)N([C@H](C)CO)C[C@H](C)[C@H](CN(C)C(=O)Nc2ccc4c(c2)OCO4)O3)cc1 | 0 | x | x | x
O=C(O)c1cc(S(=O)(=O)Nc2ccc3oc(=O)sc3c2)ccc1O | x | 2 | 1 | 16*
Cc1cccc(C(=O)NNC(=O)c2ccc(-c3ccccc3)cc2)c1 | x | 2 | 5 | -1
O=C1NC(=Nc2ccc(O)cc2)S/C1=C/c1ccco1 | 39* | 1 | 4 | 0
CCOC(=O)COc1cnc2ccccc2n1 | -1 | 22* | 7 | 2
C[C@H]1CN([C@@H](C)CO)C(=O)c2cc(NC(=O)Cc3ccccc3)ccc2O[C@H]1CN(C)C | 0 | x | x | x
Cc1cc(C)c2nc(NNC(=O)c3ccc(S(=O)(=O)N4CC(C)CC(C)C4)cc3)sc2c1 (configuration not stated) | -3 | -2 | 5 | 15*
CC(=O)N1CCN(c2ccc(NCc3ccc(F)cc3)cc2)CC1 | -4 | 1 | -2 | 8
Cc1ccc(S(=O)(=O)N2C[C@@H](O)COC[C@H]3O[C@@H](CC(=O)NCc4ccc(Cl)c(Cl)c4)CC[C@@H]32)cc1 | -1 | x | x | x
COC(=O)CC1NCCc2cc(OC)c(OC)cc21 (configuration not stated) | 0 | 33* | 0 | -1
CCCNC(=O)OC1CC2CC1[C@H]1CCCCN1C2=O (some centres not stated) | 2 | 23* | 9 | 2
CCOc1ccccc1OCC(=O)Nc1ccc(S(=O)(=O)N(C)C)cc1 | x | 47* | -6 | 1

Assay outcomes from PubChem.
